# Source: PubChem BioAssay (NCATS)
# Results filed as inconclusive are left out. Activity calls are given as the source filed them. Unless noted, the call rests on the fitted dose curve; in most records, active means well fitted curve in the direction sought with a large enough effect; inconclusive means small, poorly fitted or top-dose-only effect, or another doubt; inactive means no such curve, though single readings can be large; an effect the other way counts as inactive or inconclusive.
# Experiments:
# [1] = target: Lysosomal acid glucosylceramidase (Homo sapiens) (UniProt P04062); test: Glucocerebrosidase-p2 (AID 348; in the data active means potency below about 10 µM; further: potency means the concentration at half of the fitted maximal effect); conditions: purified GBA, blue fluorogenic substrate, 40 min
# Chain of Lysosomal acid glucosylceramidase (Homo sapiens) (P04062 whole entry, looked up): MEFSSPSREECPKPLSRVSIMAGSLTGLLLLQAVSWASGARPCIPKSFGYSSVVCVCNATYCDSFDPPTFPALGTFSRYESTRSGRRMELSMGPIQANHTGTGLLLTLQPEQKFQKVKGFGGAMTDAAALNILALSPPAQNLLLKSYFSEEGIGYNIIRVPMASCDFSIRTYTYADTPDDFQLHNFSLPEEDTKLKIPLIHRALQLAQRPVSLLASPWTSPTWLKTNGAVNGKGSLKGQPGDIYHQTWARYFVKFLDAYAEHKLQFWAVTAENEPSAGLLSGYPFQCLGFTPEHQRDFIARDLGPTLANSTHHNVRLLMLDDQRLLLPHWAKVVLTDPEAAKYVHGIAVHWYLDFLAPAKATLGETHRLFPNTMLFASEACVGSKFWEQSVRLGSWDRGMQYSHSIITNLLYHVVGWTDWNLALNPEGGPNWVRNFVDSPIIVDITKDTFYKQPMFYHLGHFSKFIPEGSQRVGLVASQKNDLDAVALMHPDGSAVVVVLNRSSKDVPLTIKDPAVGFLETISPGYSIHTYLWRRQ
# Summary of the method: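 Compounds titrated from 0.6 nM upwards against 0.2 nM enzyme in pH 5.9 citric acid/KH2PO4, taurocholate, tween-20; blue fluorogenic substrate 80 uM, 40 min room temperature, stopped and read Ex 365/Em 440 for AC50.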
# [2] = AP1 Signaling Pathway (AID 357; active means well fitted curve in either direction with a large enough effect, not every such curve was filed as active;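 further: ME-180 reporter cells stimulated with EGF at its EC50 level; on the % scale 0 is the no-effect control and ±100 the full control effect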); conditions: ME-180 AP-1-bla reporter, EGF-induced, beta-lactamase ratio, 5 h; at 7.69 µM (top of the series) unless noted
# Summary of the method: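 Cells are seeded overnight, exposed to compound titrations and an EC50 level of EGF for 5 hours at 37 °C, then loaded with CCF4 dye for 2.5 hours. Beta-lactamase activity under the AP-1 element is read as a blue/green ratio.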
# [3] = target: Cytochrome P450 1A2 (Homo sapiens) (UniProt P05177); test: p450-cyp1a2 (AID 410; calls by dose curve; further: potency means the concentration at half of the fitted maximal effect); conditions: recombinant CYP1A2, luciferin-ME demethylation, luminescence; series mostly up to 57 µM
# Chain of Cytochrome P450 1A2 (Homo sapiens) (P05177 whole entry, looked up): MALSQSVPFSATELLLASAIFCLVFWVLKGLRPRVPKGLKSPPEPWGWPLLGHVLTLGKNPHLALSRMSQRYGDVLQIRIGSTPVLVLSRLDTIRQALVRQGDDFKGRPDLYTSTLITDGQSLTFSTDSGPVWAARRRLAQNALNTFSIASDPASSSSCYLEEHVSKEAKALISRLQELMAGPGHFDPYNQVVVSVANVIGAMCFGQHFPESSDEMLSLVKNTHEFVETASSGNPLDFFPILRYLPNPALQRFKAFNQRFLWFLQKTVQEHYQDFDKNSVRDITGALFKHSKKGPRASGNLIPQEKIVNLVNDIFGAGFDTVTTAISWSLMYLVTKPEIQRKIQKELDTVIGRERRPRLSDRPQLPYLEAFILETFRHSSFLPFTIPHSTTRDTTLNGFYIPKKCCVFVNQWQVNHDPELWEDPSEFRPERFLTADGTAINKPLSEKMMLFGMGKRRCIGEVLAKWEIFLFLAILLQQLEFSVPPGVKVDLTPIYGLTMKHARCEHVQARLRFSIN
# Summary of the method: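 Inhibition was calculated relative to 57 uM furafylline (full inhibition). The reaction used human CYP1A2 at 20nM with Luciferin-ME at its Km, 100uM, driven by an NADPH-regenerating system for 60 min at room temperature.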
# [4] = NFAT Signaling Pathway (AID 444; active means well fitted curve in either direction with a large enough effect, not every such curve was filed as active;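 further: carbachol stimulus at about its EC50 of 1 µM final; on the % scale 0 is the no-effect control and ±100 the full control effect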); conditions: Jurkat NFAT-bla M1, carbachol, beta-lactamase ratio, 5 h; at 7.69 µM (top of the series) unless noted
# Summary of the method: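 Jurkat cells with NFAT-driven β-lactamase reporter and co-expressed M1 receptor, stimulated with carbachol (final 1 uM, ~EC50), compound titration, 5 h at 37 °C. CCF4 loaded 1 h at RT; 460/530 nm ratio gave %activity and AC50.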
# [5] = Stat Signaling Pathway (AID 446; active means well fitted curve in either direction with a large enough effect, not every such curve was filed as active;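 further: ME-180 cervical cancer cells given 40 pM IL-6 alongside compound; SIE-controlled beta-lactamase reporter measured as 460/530 nm FRET emission ratio; on the % scale 0 is the no-effect control and ±100 the full control effect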); conditions: ME-180 SIE beta-lactamase reporter, IL-6 stimulated, 5 h; at 7.69 µM (top of the series) unless noted
# Summary of the method: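 ME-180 SIE-bla cells; overnight plating; cpd + IL-6 40 pM, 5 h, 37 C; LiveBLAzer 2.5 h RT; 460/530 nm emission ratio. Normalized to 300 pM IL-6 and 125 nM JAK inhibitor controls.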
# [6] = target: Glucocorticoid receptor (Homo sapiens) (UniProt P04150); test: GR-GFP Redistribution (AID 450;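 active means compounds whose dose series gives a full or clear partial fitted curve of increased nuclear translocation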; further: potency means the concentration at half of the fitted maximal effect); conditions: U2OS GR-GFP nuclear translocation, laser cytometry, 2 h
# Chain of Glucocorticoid receptor (Homo sapiens) (P04150 whole entry, looked up, the tested form may be a part): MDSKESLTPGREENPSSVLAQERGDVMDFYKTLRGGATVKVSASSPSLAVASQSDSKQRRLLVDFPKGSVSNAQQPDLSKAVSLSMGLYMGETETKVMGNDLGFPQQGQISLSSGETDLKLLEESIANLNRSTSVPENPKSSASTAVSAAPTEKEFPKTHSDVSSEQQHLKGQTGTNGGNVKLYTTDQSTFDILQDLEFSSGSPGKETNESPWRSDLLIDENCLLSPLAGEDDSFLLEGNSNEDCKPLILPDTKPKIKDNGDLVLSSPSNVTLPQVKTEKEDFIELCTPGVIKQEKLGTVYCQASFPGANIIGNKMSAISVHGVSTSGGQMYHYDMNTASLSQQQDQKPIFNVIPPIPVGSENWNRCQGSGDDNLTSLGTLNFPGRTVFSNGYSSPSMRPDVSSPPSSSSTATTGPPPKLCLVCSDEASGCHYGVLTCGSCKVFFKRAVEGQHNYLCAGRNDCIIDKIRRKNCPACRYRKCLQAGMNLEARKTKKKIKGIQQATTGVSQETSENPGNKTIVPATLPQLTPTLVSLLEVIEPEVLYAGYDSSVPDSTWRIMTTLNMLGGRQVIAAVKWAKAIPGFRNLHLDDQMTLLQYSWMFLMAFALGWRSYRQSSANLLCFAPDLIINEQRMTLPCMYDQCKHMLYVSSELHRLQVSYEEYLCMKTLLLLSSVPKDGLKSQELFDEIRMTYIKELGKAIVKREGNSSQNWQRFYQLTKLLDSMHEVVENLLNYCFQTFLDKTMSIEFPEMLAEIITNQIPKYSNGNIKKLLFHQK
# [7] = target: Glucocorticoid receptor (Homo sapiens) (UniProt P04150); test: GR-EFC Redistribution (AID 451; calls by dose curve; further: potency means the concentration at half of the fitted maximal effect); conditions: CHO-K1 GR-EFC translocation, beta-gal luminescence, 2 h
# Summary of the method: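 CHO-K1 cells expressing nuclear EA and GR-ED fragments of b-gal; compounds titrated up to 46 uM final, 2 h at 37 C. GR nuclear translocation read as complemented b-gal luminescence after 1 h RT detection.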
# [8] = target: Mitogen-activated protein kinase 10 (Mus musculus) (UniProt Q61831); test: JNK3 AlphaScreen Assay (AID 530; active means well fitted curve in either direction with a large enough effect, not every such curve was filed as active;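 further: kinase came from lysate of stimulated human HepG2 cells; signal reports phosphorylation of biotinylated GST-cJun 1-79 at Ser73 with 10 µM ATP; on the % scale 0 is the no-effect control and ±100 the full control effect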); conditions: JNK3 lysate, c-Jun phosphorylation; series mostly up to 57.1 µM
# Summary of the method: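 qHTS format: compounds tested as titrations against IL-1beta/TNF-alpha-activated HepG2 lysate JNK3 with biotin-GST-cJun substrate and 10 uM ATP at room temperature. Loss of anti-phospho-cJun AlphaScreen signal indicates inhibition.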
# [9] = target: Cytochrome P450 3A4 (Homo sapiens) (UniProt P08684); test: qHTS Assay for Activators of Cytochrome P450 3A4 (AID 885); conditions: recombinant CYP3A4, Luciferin-PPXE luminescence, 60 min; series mostly up to 57.1 µM; further: nearly all actives have a fitted effect of over 65% in size
# Chain of Cytochrome P450 3A4 (Homo sapiens) (P08684 whole entry, looked up): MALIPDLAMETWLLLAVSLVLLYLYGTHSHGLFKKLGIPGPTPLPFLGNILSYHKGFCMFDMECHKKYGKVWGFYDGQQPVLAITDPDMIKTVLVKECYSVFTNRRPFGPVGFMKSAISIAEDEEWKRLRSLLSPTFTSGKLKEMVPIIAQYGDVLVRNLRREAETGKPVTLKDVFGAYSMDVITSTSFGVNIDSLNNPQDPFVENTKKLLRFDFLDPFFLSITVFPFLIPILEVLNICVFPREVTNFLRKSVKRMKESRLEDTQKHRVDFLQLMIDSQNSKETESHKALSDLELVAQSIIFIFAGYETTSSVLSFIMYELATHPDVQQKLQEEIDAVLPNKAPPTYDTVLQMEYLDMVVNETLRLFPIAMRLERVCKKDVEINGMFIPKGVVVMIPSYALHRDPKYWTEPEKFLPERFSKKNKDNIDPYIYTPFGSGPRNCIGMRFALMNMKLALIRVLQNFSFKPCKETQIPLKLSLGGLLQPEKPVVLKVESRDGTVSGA
# Summary of the method: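 20nM CYP3A4 + 25uM Luciferin-PPXE (=KM), 200mM KPO4; cpd 10 min RT; NADPH regen, 60 min RT; stop w/ detection buffer, 20 min; luminescence. Normalized to 57 uM ketoconazole.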
# [10] = qHTS Assay for Lipid Storage Modulators (AID 1519; calls by dose curve); conditions: Drosophila S3 cells, BODIPY lipid droplet/cell ratio, laser cytometry, cells loaded with oleic acid; for activity change, negative = inhibition: at 57.5 µM (top of the series)
# Summary of the method: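 Cells seeded at 5,000 per well were treated with compounds over a concentration series and loaded with oleic acid (400 uM, as added). Lipid droplet fluorescence (488 nm excitation, 500-530 nm channel) was read by laser-scanning cytometry and normalized to 20 uM Triacsin C.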
# [11] = Confirmatory qHTS for small molecule stabilizers of the endoplasmic reticulum resident proteome: Secreted ER Calcium Modulated Protein (SERCaMP) assay (AID 1508628); conditions: SERCaMP secreted luciferase ER calcium/proteostasis reporter; series mostly up to 76.3 µM; further: nearly all actives have a fitted effect of over 40% in size; further: potency means the concentration at half of the fitted maximal effect
# Summary of the method: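 We seeded SH-SY5Y-GLuc-SERCaMP cells, added compounds (three concentrations in the primary run, eleven up to 76.6 uM in confirmation), incubated 16 h, depleted ER calcium with thapsigargin, and read luciferase 4 h later.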
# [12] = target: 3',5'-cyclic-AMP phosphodiesterase 4B (Homo sapiens) (UniProt Q07343); test: qHTS Assay for Inhibitors of PDE-IV (AID 607; active means well fitted activation curve with a large enough effect in the main read-out, with a control signal flat, not every such curve was filed as active; further: % of control where 0% means no effect); conditions: HEK293 ACTOne CNG channel cells, membrane potential fluorescence; series mostly up to 22.9 µM
# Chain of 3',5'-cyclic-AMP phosphodiesterase 4B (Homo sapiens) (Q07343 whole entry, looked up): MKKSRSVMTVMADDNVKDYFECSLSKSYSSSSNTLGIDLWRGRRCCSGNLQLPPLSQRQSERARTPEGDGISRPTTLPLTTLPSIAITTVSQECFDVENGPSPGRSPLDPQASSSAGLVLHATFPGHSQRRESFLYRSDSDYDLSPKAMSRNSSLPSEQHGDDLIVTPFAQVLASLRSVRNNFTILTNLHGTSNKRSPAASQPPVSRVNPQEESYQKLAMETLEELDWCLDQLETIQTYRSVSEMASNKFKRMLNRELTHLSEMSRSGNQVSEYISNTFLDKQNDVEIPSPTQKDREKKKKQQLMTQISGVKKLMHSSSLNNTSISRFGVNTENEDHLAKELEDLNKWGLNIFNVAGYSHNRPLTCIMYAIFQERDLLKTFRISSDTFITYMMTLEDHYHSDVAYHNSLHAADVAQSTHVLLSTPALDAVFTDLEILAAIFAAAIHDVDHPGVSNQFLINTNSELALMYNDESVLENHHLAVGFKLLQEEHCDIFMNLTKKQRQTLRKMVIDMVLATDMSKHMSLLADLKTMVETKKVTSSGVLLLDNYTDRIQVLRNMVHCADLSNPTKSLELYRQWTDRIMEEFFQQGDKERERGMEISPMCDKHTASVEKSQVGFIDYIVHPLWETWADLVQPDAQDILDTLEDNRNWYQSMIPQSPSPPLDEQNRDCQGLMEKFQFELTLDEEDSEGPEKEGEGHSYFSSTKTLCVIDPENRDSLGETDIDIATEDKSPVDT
# Summary of the method: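 ACTOne HEK293 cells carry a modified cAMP-gated CNG channel and express endogenous PDE4; plated 1000 cells/well, compounds up to 22.9 uM final. Membrane-potential dye fluorescence (ex 535/em 590) was read; parental cells received 10 uM forskolin + 100 uM RO 20-1724.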
# [13] = target: Dual specificity protein kinase CLK4 (Homo sapiens) (UniProt Q9HAZ1); test: qHTS Assay for Inhibitors of CDC-like Kinase 4 (Kinase-Glo Assay) (AID 1770); conditions: recombinant Clk4, Kinase-Glo ATP depletion luminescence; series mostly up to 66.7 µM; further: on the % scale 0 is the no-effect control and ±100 the full control effect; nearly all actives have a fitted effect of over 65% in size
# Chain of Dual specificity protein kinase CLK4 (Homo sapiens) (Q9HAZ1 whole entry, looked up): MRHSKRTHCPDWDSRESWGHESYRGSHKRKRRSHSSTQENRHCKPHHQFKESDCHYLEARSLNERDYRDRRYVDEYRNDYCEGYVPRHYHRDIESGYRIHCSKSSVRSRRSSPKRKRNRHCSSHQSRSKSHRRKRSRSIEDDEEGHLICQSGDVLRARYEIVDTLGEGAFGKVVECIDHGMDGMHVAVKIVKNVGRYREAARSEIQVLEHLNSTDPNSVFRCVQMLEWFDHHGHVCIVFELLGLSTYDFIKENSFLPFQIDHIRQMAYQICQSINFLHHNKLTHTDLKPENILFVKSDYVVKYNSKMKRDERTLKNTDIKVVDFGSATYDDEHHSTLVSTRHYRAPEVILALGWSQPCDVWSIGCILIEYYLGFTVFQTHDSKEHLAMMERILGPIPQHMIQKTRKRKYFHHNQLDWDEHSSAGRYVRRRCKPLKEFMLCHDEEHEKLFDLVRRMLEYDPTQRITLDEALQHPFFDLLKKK
# Summary of the method: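 Clk4 25 nM, RS peptide 100 uM, ATP 1 uM, pH 7.5 Tris, 10 mM MgCl2, 2.5 mM DTT; 4.5 h RT; ATP depletion read by Kinase-Glo luminescence.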
# [14] = target: Dual specificity protein kinase CLK4 (Homo sapiens) (UniProt Q9HAZ1); test: qHTS Assay for Inhibitors of CDC-like Kinase 4 (ADP-Glo Assay) (AID 1771); conditions: recombinant CLK4, ADP-Glo luminescence; series mostly up to 80 µM; further: on the % scale 0 is the no-effect control and ±100 the full control effect; nearly all actives have a fitted effect of over 70% in size
# Summary of the method: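 Kinase reaction: Clk4 at 25 nM, RS repeat peptide substrate at 100 uM, ATP at 1 uM, 1 hr, room temperature. Product ADP detected as luciferase signal via ADP-Glo.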
# [15] = target: Dual specificity protein kinase CLK4 (Homo sapiens) (UniProt Q9HAZ1); test: qHTS Assay for Inhibitors of CDC-like Kinase 4 (ADP-FP Assay) (AID 1795); conditions: Transcreener ADP fluorescence polarization; series mostly up to 50 µM;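 further: recombinant human CLK4 phosphorylating RS repeat peptide at 1 µM ATP; on the % scale 0 is the no-effect control and ±100 the full control effect; nearly all actives have a fitted effect of over 60% in size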
# Summary of the method: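 Kinase activity was followed as ADP output, converted from fluorescence polarization with a calibration curve. Reactions ran one hour at low ATP (1 uM) with RS peptide substrate.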
# [16] = target: Ubiquitin carboxyl-terminal hydrolase 1 (Homo sapiens) (UniProt O94782); test: Inhibitors of USP1/UAF1: Pilot qHTS (AID 504865); conditions: purified USP1/UAF1, Ub-rhodamine cleavage fluorescence; series mostly up to 54.9 µM;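 further: rhodamine fluorescence freed from ubiquitin-rhodamine substrate followed over time; top concentration of the series differs between compounds; on the % scale 0 is the no-effect control and ±100 the full control effect; nearly all actives have a fitted effect of over 35% in size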
# Chain of Ubiquitin carboxyl-terminal hydrolase 1 (Homo sapiens) (O94782 whole entry, looked up): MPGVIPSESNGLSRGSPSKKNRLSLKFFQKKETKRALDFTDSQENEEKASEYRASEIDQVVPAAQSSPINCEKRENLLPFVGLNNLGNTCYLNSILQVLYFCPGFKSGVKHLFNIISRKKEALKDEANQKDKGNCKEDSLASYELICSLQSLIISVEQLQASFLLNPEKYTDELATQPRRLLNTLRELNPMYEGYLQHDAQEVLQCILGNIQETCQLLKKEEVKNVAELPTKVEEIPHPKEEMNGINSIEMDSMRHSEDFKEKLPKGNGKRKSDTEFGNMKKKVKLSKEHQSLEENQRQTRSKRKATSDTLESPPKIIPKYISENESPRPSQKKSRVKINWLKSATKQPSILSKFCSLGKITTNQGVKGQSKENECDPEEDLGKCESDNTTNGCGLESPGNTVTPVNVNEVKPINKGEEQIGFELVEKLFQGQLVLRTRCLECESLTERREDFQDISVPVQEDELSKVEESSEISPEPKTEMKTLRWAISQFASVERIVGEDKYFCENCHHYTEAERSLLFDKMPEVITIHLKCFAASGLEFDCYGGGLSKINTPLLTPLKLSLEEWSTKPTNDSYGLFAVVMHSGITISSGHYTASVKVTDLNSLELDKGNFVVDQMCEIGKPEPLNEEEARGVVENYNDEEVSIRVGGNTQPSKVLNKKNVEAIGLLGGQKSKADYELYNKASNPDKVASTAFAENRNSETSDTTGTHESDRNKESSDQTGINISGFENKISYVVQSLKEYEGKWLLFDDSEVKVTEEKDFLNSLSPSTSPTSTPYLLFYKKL
# Summary of the method: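 Enzyme-free wells gave the negative control, while test wells held 1nM USP1/UAF1 preincubated with compound for 15 min at room temperature. Ub-Rho at 150nM final started the reaction, and fluorescence at 480/540 nm was recorded kinetically.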
# [17] = target: Rap guanine nucleotide exchange factor 3 (Homo sapiens) (UniProt O95398); test: Confirmatory qHTS for agonist of cAMP-regulated guanine nucleotide exchange factor 3 (EPAC1) (AID 1645881); conditions: EPAC1 Rap1B BODIPY-GDP exchange fluorescence, 100% = cAMP control response; series mostly up to 154 µM;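 further: EPAC1 catalysed release of BODIPY-GDP from Rap1B seen as fluorescence loss; nearly all actives have a fitted effect of over 75% in size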
# [18] = target: Rap guanine nucleotide exchange factor 4 (Homo sapiens) (UniProt Q8WZA2); test: Confirmatory qHTS for agonist of cAMP-regulated guanine nucleotide exchange factor 4 (EPAC2) (AID 1645884); conditions: EPAC2 GEF activity, Rap1B-BODIPY-GDP fluorescence, percent relative to cAMP agonist control; series mostly up to 154 µM;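 further: nucleotide exchange releases bodipy-GDP from Rap1 and this lowers its fluorescence; on the % scale 0 is the no-effect control and ±100 the full control effect; nearly all actives have a fitted effect of over 65% in size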
# [19] = measured here: cell count channel max response
# [20] = measured here: lipid channel max response
smiles,measurement,setting,value
CN1CCN(c2ncnc3ccc(-c4ccccc4C#N)cc23)CC1,Potency,[1],> 11.4 µM (inactive)
same,"activity change, negative = inhibition",[2],15.1% (inactive)
same,Potency,[3],3.16 µM (active)
same,"activity change, negative = inhibition",[4],-9.23% (inactive)
same,"activity, negative = inhibition",[5],19.8% (inactive)
same,Potency,[6],> 46 µM (inactive)
same,Potency,[7],> 46 µM (inactive)
same,outcome,[8],inactive
same,Potency,[9],inactive
same,"activity change, negative = inhibition",[10],3.92% (inactive)
same,max response,[10]; [19],-20.1%
same,max response,[10]; [20],-16%
same,Potency,[11],inactive
COc1ccc(-n2c(=O)c(-c3ccccc3)nc3cnc(N4CCNCC4)nc32)cc1,Potency,[1],> 11.4 µM (inactive)
same,Potency,[3],15.8 µM (active)
same,Potency,[6],> 9.22 µM (inactive)
same,Potency,[7],> 46 µM (inactive)
same,outcome,[8],inactive
same,Potency,[12],inactive
same,Potency,[13],inactive
same,Potency,[14],inactive
same,Potency,[15],inactive
same,Potency,[16],inactive
COCCn1c(=O)c(-c2ccccc2)nc2cnc(OCc3ccccc3)nc21,Potency,[1],> 11.4 µM (inactive)
same,"activity change, negative = inhibition",[4],0.0505% (inactive)
same,"activity, negative = inhibition",[5],-5.1% (inactive)
same,Potency,[6],> 9.22 µM (inactive)
same,Potency,[7],> 46 µM (inactive)
same,Potency,[12],inactive
same,Potency,[11],39.8 µM (active)
N#CCCn1c(=O)c(-c2cc(F)cc(F)c2)nc2cnc(OCc3ccccc3)nc21,Potency,[1],> 11.4 µM (inactive)
same,"activity change, negative = inhibition",[2],-10.3% (inactive)
same,Potency,[3],6.31 µM (active)
same,"activity change, negative = inhibition",[4],-0.0706% (inactive)
same,"activity, negative = inhibition",[5],3.6% (inactive)
same,Potency,[6],> 9.22 µM (inactive)
same,Potency,[7],> 46 µM (inactive)
same,outcome,[8],inactive
same,Potency,[12],inactive
same,Potency,[9],inactive
same,Potency,[11],44.7 µM (active)
Cc1cccc(CNc2cc(-c3ccccc3CN(C)C)ncn2)c1,Potency,[1],> 11.4 µM (inactive)
same,"activity change, negative = inhibition",[2],9.15% (inactive)
same,Potency,[3],25.1 µM (active)
same,"activity, negative = inhibition",[5],11.7% (inactive)
same,Potency,[6],> 46 µM (inactive)
same,Potency,[7],> 46 µM (inactive)
same,outcome,[8],inactive
same,Potency,[9],inactive
same,"activity change, negative = inhibition",[10],2.35% (inactive)
same,max response,[10]; [19],2.52%
same,max response,[10]; [20],10%
same,Potency,[16],inactive
Cc1ccc(P(=O)(CSC(=N)N)c2ccc(C)cc2)cc1,Potency,[11],inactive
same,outcome,[17],inactive
same,activation,[18],-5.01% [at 17.1 µM] (inactive)
COc1ccc(-c2nc3cnc(N4CCNCC4)nc3n(CCc3ccccc3)c2=O)cc1,Potency,[1],> 11.4 µM (inactive)
same,"activity change, negative = inhibition",[2],111% [activator] (active)
same,Potency,[3],15.8 µM (active)
same,Potency,[6],> 9.22 µM (inactive)
same,Potency,[7],> 46 µM (inactive)
same,Potency,[12],inactive
same,Potency,[9],inactive
same,"activity change, negative = inhibition",[10],-10.5% (inactive)
same,max response,[10]; [19],-3.35%
same,max response,[10]; [20],-12.2%
same,Potency,[11],inactive
COc1ccc(-c2nc3cnc(N4CCN(C)CC4)nc3n(Cc3cccc(OC)c3)c2=O)cc1,Potency,[1],> 11.4 µM (inactive)
same,Potency,[6],> 9.22 µM (inactive)
same,Potency,[7],> 46 µM (inactive)
same,Potency,[12],inactive
same,"activity change, negative = inhibition",[10],-2.59% (inactive)
same,max response,[10]; [19],8.4%
same,max response,[10]; [20],2.85%
same,Potency,[13],inactive
same,Potency,[14],inactive
same,Potency,[15],inactive
same,Potency,[16],inactive
same,Potency,[11],inactive
